One sequence from paper PMC7862700, “An all-to-all approach to the identification of sequence-specific readers for epigenetic DNA modifications on cytosine” can be followed below.

Common to all, as to experiment: DAPPL (digital affinity profiling via proximity ligation, sequencing); 10 mM Tris-HCl pH 7.5, 50 mM NaCl, 1 mM DTT, 4% glycerol, room temperature, 30 min; GST-TFs on glutathione beads, 16-mer random dsDNA library, 0.1% formaldehyde crosslink after washing; high values mean tight binding
Common to all, as to details: protein: recombinant; tags: N-terminal GST; dsDNA, one strand shown

The target in one assay is T1, ELK1 (Homo sapiens, UniProt P19419 1-428).
T1 sequence: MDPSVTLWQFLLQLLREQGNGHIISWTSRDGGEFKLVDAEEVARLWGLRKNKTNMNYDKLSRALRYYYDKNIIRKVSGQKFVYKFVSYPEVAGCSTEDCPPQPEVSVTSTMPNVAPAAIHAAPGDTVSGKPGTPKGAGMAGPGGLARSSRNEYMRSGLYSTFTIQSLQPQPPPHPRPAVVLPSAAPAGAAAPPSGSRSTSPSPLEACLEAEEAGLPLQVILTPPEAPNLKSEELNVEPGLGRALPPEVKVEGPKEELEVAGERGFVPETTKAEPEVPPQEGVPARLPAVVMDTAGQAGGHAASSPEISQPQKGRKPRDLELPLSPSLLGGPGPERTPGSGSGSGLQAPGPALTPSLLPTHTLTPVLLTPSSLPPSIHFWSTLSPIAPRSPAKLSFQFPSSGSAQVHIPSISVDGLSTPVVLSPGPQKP
The gist of the method:
(§1)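 Sequencing on an Illumina NextSeq500 followed washing, crosslinking with 0.1% formaldehyde, proximity ligation (BsaI/T4 ligase, 1 h, 37 °C) and PCR amplification of pools that had been incubated for 30 min at room temperature with 200 nmole of a random double-stranded 16-mer DNA library in Tris/NaCl/DTT/glycerol buffer. Each pool held DNA-barcoded human transcription factors, expressed in yeast as GST fusions and captured on glutathione beads, plus a tag-only sample. Binding signal is a hexamer's read frequency for a factor divided by its frequency in the tag-only sample.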

The next assay has as its target T2, GABPA (Homo sapiens, UniProt Q06546 1-454).
T2 sequence: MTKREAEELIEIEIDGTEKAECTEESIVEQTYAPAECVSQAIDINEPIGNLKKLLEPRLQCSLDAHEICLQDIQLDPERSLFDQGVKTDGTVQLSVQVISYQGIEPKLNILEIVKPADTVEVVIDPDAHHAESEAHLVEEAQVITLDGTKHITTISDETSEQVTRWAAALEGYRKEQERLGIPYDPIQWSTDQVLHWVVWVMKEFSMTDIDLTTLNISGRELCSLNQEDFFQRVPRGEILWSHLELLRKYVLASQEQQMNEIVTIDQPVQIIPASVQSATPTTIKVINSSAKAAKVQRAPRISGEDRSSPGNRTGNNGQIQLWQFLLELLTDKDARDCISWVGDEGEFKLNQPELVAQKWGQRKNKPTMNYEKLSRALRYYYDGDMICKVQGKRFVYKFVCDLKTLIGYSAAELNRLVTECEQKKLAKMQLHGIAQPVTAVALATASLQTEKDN
The method in brief: as §1

The next assay concerns the target T3, ERG (Homo sapiens, UniProt P11308 1-479).
T3 sequence: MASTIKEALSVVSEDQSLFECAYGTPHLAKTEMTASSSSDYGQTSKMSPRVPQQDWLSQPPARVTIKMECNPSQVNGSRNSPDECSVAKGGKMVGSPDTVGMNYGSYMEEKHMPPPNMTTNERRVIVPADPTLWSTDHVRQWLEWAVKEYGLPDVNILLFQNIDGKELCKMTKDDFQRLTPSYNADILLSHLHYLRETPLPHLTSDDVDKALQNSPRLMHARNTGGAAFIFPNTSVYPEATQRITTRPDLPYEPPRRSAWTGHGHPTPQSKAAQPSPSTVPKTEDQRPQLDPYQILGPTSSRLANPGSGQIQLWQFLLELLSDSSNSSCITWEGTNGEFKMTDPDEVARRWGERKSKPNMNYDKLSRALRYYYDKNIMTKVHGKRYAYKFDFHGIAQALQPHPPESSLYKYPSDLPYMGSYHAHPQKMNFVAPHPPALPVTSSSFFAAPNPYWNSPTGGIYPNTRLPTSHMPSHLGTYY
The gist of the method: as §1

In another assay the target is ELF1 (Homo sapiens, UniProt P32519 1-619). The method in brief:
as §1

The target in another assay is T4, EHF (Homo sapiens, UniProt Q9NZC4 1-300).
T4 sequence: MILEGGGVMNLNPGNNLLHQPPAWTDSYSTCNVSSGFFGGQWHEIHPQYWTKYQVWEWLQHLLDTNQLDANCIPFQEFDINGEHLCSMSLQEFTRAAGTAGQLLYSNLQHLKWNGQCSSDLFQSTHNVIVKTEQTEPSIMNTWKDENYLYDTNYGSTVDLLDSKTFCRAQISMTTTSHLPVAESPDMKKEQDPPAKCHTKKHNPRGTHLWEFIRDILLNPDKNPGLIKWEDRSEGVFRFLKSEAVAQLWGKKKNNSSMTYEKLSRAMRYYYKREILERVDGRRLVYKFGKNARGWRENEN
The method in brief:
as §1

The target in a further assay is SPIB (Homo sapiens, UniProt Q01892 1-262). The method in brief: as §1
Chain of SPIB (Q01892 whole entry): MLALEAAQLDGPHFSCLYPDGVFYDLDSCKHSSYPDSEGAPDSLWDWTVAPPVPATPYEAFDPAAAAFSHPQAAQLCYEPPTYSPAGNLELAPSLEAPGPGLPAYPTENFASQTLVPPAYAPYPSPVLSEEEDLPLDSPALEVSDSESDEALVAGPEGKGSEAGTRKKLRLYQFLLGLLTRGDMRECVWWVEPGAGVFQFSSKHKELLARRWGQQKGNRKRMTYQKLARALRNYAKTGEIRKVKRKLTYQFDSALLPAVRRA
A further assay addresses T5, ELK3 (Homo sapiens, UniProt P41970 1-407).
T5 sequence: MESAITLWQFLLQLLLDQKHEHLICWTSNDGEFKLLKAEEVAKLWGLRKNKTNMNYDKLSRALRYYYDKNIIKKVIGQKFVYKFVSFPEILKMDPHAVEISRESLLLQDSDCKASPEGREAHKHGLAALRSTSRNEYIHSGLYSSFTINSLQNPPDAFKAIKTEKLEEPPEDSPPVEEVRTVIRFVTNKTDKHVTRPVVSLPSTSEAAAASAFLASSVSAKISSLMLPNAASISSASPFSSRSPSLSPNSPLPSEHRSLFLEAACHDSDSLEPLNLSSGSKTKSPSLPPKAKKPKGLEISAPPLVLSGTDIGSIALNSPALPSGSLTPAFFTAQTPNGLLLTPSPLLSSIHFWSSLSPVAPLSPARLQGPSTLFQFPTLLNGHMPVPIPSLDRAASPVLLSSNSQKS
The gist of the method:
as §1

In a further assay the target is ETV5 (Homo sapiens, UniProt P41161 1-510). The gist of the method: as §1
Chain of ETV5 (P41161 whole entry): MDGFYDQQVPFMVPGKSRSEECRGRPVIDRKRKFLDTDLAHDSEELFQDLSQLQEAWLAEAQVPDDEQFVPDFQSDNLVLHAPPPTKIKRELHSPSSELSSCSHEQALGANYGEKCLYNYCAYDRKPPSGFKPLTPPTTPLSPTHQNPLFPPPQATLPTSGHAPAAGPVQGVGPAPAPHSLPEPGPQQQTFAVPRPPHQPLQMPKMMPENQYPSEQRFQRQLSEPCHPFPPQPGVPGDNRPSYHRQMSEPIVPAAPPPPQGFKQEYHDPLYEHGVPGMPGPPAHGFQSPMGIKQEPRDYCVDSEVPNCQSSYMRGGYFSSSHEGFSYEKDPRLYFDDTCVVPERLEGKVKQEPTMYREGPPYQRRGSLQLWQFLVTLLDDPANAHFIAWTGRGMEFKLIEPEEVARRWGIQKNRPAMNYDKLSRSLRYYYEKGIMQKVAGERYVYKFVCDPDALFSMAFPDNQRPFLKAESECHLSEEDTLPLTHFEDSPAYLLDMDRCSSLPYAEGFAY
A further assay has as its target ELF4 (Homo sapiens, UniProt Q99607 1-663). The method in brief:
as §1

The target in another assay is T6, ELF3 (Homo sapiens, UniProt P78545 1-371).
T6 sequence: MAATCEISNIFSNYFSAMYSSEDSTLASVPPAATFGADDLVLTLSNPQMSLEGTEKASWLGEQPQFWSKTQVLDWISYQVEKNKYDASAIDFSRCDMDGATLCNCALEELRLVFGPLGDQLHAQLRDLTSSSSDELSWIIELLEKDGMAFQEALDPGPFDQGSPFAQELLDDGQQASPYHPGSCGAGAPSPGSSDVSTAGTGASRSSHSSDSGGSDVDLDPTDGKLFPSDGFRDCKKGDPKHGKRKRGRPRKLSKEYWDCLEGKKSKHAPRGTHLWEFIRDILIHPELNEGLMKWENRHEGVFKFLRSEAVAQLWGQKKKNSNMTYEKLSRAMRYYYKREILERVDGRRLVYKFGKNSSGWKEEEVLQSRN
The method in brief: as §1

For a further assay, the target named is ETV1 (Homo sapiens, UniProt P50549 1-477). The method in brief: as §1
Chain of ETV1 (P50549 whole entry): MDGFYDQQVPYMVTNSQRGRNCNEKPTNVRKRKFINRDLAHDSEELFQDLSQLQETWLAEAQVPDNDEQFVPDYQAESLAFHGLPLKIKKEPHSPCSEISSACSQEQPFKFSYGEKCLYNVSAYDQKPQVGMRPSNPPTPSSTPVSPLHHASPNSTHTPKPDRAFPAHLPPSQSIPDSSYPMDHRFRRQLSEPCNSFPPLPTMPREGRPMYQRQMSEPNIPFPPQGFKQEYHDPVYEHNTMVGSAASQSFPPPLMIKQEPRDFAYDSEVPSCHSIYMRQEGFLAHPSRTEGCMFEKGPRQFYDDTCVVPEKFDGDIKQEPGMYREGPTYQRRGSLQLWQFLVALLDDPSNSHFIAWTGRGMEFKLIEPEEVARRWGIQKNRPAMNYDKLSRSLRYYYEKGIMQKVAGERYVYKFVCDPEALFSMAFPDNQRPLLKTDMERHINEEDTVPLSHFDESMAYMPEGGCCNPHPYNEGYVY
The target of a further assay is T7, ERF (Homo sapiens, UniProt P50548 1-548).
T7 sequence: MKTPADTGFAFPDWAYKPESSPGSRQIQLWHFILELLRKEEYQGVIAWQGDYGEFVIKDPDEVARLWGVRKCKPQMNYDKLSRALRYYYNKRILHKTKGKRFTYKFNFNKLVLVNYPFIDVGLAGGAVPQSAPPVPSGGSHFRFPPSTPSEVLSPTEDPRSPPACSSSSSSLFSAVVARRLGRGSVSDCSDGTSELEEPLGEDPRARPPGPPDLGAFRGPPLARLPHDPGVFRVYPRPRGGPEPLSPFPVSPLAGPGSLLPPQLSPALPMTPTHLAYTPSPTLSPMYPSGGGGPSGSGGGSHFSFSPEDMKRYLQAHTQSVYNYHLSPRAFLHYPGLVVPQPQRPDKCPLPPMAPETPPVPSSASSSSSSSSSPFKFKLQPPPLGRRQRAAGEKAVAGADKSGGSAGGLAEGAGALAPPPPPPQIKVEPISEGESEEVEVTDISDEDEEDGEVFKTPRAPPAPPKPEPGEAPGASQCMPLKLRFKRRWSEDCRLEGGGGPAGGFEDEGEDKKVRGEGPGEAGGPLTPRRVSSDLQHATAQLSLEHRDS
The gist of the method:
as §1

The next assay has as its target T8, ETV3L (Homo sapiens, UniProt Q6ZN32 1-361).
T8 sequence: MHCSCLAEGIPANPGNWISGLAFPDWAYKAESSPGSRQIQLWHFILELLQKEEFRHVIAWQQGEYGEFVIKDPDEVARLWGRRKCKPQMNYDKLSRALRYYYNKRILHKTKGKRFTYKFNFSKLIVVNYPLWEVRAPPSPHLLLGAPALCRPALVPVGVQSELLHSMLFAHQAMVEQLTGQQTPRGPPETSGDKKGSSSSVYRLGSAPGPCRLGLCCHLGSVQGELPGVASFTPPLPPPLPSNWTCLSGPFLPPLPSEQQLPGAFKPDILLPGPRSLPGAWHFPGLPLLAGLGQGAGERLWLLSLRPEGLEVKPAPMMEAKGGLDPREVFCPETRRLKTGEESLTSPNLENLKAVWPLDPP
The gist of the method: as §1

Another assay addresses T9, ETS2 (Homo sapiens, UniProt P15036 1-469).
T9 sequence: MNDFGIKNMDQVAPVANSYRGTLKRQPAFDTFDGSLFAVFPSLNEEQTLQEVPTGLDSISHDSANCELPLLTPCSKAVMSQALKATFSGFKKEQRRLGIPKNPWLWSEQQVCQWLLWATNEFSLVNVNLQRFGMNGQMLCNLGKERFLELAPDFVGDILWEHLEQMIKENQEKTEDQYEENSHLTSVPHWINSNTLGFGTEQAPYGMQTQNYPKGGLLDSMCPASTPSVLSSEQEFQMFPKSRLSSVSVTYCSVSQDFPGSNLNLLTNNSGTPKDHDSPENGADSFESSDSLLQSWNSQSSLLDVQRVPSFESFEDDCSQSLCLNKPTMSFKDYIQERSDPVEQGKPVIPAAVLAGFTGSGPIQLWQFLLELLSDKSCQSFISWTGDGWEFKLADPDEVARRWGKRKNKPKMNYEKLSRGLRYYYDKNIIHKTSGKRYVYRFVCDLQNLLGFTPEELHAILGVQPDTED
The gist of the method:
as §1

The target in another assay is T10, SPDEF (Homo sapiens, UniProt O95238 1-335).
T10 sequence: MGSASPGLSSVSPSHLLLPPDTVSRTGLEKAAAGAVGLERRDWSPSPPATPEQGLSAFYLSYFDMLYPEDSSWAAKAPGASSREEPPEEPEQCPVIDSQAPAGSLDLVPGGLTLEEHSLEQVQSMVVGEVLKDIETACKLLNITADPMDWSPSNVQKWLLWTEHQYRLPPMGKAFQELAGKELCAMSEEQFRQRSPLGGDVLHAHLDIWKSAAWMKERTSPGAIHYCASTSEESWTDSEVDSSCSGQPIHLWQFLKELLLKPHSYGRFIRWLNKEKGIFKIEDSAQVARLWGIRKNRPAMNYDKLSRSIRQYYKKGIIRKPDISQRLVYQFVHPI
The gist of the method: as §1

The next assay addresses T11, ETV7 (Homo sapiens, UniProt Q9Y603 1-341).
T11 sequence: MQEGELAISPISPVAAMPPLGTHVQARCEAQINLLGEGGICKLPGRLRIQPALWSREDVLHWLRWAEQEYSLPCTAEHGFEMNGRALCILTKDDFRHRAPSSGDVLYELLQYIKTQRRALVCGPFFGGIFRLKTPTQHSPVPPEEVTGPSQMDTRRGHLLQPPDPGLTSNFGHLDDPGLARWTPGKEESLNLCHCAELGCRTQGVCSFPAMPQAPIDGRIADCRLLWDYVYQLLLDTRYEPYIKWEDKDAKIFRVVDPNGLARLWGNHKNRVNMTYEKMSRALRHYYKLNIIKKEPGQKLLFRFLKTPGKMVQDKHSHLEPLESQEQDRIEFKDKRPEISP
The gist of the method:
as §1

Another assay has as its target T12, ETV3 (Homo sapiens, UniProt P41162-2 1-143).
T12 sequence: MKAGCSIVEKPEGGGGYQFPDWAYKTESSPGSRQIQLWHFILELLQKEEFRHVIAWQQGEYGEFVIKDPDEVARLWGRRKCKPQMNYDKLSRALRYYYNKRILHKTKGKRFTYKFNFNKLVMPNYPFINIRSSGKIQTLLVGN
The method in brief:
as §1

A further assay has as its target ETV6 (Homo sapiens, UniProt P41212 1-452). The gist of the method:
as §1

Chain of ELF1 (P32519 whole entry): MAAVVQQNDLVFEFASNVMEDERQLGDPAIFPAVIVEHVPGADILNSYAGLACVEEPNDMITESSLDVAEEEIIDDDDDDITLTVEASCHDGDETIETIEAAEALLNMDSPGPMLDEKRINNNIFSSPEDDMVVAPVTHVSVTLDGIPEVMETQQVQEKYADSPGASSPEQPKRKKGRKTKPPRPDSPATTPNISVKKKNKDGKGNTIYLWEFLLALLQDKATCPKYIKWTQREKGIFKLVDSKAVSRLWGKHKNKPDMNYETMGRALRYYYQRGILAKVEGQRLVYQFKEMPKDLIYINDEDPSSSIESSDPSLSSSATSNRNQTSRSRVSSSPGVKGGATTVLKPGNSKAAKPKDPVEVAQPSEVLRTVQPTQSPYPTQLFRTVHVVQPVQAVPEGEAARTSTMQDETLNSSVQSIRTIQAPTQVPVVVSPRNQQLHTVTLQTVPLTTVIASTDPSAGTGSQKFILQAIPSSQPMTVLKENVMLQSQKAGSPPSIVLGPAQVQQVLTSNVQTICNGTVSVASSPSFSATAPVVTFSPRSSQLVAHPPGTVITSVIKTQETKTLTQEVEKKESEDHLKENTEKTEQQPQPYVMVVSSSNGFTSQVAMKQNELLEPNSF
Chain of ELF4 (Q99607 whole entry): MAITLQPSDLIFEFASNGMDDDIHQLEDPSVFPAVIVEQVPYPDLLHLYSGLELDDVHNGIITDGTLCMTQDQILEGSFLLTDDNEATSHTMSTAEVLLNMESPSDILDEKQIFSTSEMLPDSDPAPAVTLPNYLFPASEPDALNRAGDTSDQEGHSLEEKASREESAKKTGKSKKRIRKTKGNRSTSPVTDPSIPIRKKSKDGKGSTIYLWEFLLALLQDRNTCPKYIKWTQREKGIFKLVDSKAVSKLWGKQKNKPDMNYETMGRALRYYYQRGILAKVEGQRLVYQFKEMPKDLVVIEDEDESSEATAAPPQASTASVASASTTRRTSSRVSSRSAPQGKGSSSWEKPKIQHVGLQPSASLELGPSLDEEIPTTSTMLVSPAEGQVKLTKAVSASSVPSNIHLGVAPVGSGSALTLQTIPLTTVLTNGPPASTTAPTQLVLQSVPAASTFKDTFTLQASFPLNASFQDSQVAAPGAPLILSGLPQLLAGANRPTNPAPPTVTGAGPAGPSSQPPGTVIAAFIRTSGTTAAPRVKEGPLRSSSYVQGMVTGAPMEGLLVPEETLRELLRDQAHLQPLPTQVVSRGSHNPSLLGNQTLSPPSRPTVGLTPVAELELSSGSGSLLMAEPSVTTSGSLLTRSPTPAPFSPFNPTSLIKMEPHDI
Chain of ETV6 (P41212 whole entry): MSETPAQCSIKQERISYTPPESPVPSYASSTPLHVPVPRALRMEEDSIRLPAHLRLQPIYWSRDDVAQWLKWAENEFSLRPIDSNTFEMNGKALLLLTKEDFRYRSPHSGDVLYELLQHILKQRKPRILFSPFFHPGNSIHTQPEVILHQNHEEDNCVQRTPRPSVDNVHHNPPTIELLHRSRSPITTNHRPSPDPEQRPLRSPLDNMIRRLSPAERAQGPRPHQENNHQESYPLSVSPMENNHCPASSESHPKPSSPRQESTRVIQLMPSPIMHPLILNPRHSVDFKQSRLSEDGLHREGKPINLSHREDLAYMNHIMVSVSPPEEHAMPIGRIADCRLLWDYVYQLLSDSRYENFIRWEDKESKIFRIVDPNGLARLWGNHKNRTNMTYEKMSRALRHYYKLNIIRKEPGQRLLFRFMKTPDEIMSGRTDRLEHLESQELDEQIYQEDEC

Take GACCGG: the binding signal with ELK1 was 1.11 fold enrichment (6-mer frequency, TF over GST control); with GABPA, 1.02 fold enrichment (6-mer frequency, TF over GST control); with ERG, 1.31 fold enrichment (6-mer frequency, TF over GST control); with ELF1, 1 fold enrichment (6-mer frequency, TF over GST control); in the assay with EHF, 1.06 fold enrichment (6-mer frequency, TF over GST control); with SPIB, 1.07 fold enrichment (6-mer frequency, TF over GST control). Also, the binding signal in the assay with ELK3 was 1.23 fold enrichment (6-mer frequency, TF over GST control); with ETV5 it was 1.12 fold enrichment (6-mer frequency, TF over GST control); with ELF4 it was 1.03 fold enrichment (6-mer frequency, TF over GST control); with ELF3 it was 1.14 fold enrichment (6-mer frequency, TF over GST control); in the assay with ETV1 it was 1.21 fold enrichment (6-mer frequency, TF over GST control); with ERF, 1.06 fold enrichment (6-mer frequency, TF over GST control). The binding signal with ETV3L was 1.08 fold enrichment (6-mer frequency, TF over GST control); in the assay with ETS2 it was 1.07 fold enrichment (6-mer frequency, TF over GST control); with SPDEF, 1.19 fold enrichment (6-mer frequency, TF over GST control); with ETV7, 1.06 fold enrichment (6-mer frequency, TF over GST control); with ETV3, 1.09 fold enrichment (6-mer frequency, TF over GST control); with ETV6 it was 1.03 fold enrichment (6-mer frequency, TF over GST control).
